Assay [1] concerns the target Rap guanine nucleotide exchange factor 3 (Homo sapiens) (UniProt O95398). As to the kind of experiment: Confirmatory qHTS for antagonist of cAMP-regulated guanine nucleotide exchange factor 3 (EPAC1) (AID 1645880). Also: nearly all actives have a fitted effect of over 55% in size. Also: potency is read from the fitted curve at half-maximal effect. Put shortly:
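Released BODIPY-GDP fluoresces less than Rap1-bound BODIPY-GDP; the signal is followed at 480/540 nm at 5-min intervals over 30 min, after 5 min at room temperature. Reactions contain 100 nM EPAC1, 250 nM RAP1B-BODIPY-GDP and 50 uM GDP; results are normalized to ATA and DMSO.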
On the technique in general: In qHTS, concentration-response curves come from the screen itself.

For assay [2] the target is unchanged. As to the kind of experiment: Confirmatory qHTS for agonist of cAMP-regulated guanine nucleotide exchange factor 3 (EPAC1) (AID 1645881). Also: nearly all actives have a fitted effect of over 75% in size. Also: potency is read from the fitted curve at half-maximal effect.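 As to activation: EPAC1 catalysed release of BODIPY-GDP from Rap1B seen as fluorescence loss; 100% = effect of cAMP agonist control.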
The target of assay [3] is Rap guanine nucleotide exchange factor 4 (Homo sapiens) (UniProt Q8WZA2). Description: Confirmatory qHTS for agonist of cAMP-regulated guanine nucleotide exchange factor 4 (EPAC2) (AID 1645884).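 Also: nucleotide exchange releases bodipy-GDP from Rap1 and this lowers its fluorescence; nearly all actives have a fitted effect of over 65% in size.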 Also: potency is read from the fitted curve at half-maximal effect. As to activation: % is scaled to controls: 0 for no effect and ±100 for the full control effect.
For assay [4] the target is unchanged. As to the kind of experiment: Confirmatory qHTS for antagonist of cAMP-regulated guanine nucleotide exchange factor 4 (EPAC2) (AID 1645885). Also: nearly all actives have a fitted effect of over 25% in size. Also: potency is read from the fitted curve at half-maximal effect. As to activity change, negative = inhibition: % is scaled to controls: 0 for no effect and ±100 for the full control effect.
Assay [5] addresses Rap guanine nucleotide exchange factor 3 (Homo sapiens) (UniProt O95398). As to the kind of experiment: Counterscreen qHTS for antagonist of cAMP-regulated guanine nucleotide exchange factor 3 (EPAC1) (AID 1645888). Also: % of control where 0% means no effect. A digest of the protocol: (§1)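 Measured: fluorescence of BODIPY-GDP bound to Rap1B, which falls as exchange proceeds. Conditions include 50 uM competing GDP, 5 and 30 min reads, and a later cAMP challenge for antagonist detection.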
For orientation: The purpose of a counterscreen is to sort out artefacts and off-target activity.

Assay [6] shares this target. As to the kind of experiment: Counterscreen qHTS for agonist of cAMP-regulated guanine nucleotide exchange factor 3 (EPAC1) (AID 1645889). Also: nearly all actives have a fitted effect of over 40% in size. Also: potency is read from the fitted curve at half-maximal effect. As to activation: % of control where 0% means no effect. Put shortly:
as §1

This passage reports Potency, activation and activity change, negative = inhibition results from PubChem BioAssay (NCATS).

Inconclusive results are not listed. Values without a mark were called inactive. Calls of active or inactive are those of the source. Calls follow the shape of the dose curve; as a rule, active = well fitted curve in the direction sought with a large enough effect; inconclusive = small, poorly fitted or top-dose-only effect, or another doubt; inactive = no such curve, though single readings can be large; an effect the other way counts as inactive or inconclusive.

Sequence of Rap guanine nucleotide exchange factor 4 (Homo sapiens) (Q8WZA2 whole entry, looked up): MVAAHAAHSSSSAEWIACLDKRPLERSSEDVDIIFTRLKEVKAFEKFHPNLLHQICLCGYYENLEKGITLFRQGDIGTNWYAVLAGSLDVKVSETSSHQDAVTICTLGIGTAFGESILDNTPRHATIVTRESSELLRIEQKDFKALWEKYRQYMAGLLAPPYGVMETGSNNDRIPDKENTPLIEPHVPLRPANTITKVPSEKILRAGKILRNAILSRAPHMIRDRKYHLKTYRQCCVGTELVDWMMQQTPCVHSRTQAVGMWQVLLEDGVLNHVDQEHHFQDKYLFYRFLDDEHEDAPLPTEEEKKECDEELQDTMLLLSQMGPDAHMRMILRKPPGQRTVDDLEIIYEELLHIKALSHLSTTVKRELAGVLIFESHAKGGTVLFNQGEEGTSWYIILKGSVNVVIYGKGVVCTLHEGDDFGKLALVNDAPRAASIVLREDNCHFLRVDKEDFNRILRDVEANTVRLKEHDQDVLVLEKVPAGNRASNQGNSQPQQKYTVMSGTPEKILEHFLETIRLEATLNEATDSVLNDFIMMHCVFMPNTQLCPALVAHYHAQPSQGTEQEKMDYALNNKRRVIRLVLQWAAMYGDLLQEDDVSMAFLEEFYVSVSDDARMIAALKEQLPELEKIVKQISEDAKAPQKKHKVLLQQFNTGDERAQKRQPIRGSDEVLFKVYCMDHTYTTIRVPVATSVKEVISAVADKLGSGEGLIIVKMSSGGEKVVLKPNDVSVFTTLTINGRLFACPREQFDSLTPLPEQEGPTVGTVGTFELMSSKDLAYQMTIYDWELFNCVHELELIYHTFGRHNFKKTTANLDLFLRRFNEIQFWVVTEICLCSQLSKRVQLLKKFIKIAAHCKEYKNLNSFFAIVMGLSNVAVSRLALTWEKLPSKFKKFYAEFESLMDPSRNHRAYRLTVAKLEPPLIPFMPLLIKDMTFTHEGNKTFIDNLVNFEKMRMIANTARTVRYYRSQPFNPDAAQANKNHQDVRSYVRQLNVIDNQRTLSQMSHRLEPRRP
Sequence of Rap guanine nucleotide exchange factor 3 (Homo sapiens) (O95398 whole entry, looked up): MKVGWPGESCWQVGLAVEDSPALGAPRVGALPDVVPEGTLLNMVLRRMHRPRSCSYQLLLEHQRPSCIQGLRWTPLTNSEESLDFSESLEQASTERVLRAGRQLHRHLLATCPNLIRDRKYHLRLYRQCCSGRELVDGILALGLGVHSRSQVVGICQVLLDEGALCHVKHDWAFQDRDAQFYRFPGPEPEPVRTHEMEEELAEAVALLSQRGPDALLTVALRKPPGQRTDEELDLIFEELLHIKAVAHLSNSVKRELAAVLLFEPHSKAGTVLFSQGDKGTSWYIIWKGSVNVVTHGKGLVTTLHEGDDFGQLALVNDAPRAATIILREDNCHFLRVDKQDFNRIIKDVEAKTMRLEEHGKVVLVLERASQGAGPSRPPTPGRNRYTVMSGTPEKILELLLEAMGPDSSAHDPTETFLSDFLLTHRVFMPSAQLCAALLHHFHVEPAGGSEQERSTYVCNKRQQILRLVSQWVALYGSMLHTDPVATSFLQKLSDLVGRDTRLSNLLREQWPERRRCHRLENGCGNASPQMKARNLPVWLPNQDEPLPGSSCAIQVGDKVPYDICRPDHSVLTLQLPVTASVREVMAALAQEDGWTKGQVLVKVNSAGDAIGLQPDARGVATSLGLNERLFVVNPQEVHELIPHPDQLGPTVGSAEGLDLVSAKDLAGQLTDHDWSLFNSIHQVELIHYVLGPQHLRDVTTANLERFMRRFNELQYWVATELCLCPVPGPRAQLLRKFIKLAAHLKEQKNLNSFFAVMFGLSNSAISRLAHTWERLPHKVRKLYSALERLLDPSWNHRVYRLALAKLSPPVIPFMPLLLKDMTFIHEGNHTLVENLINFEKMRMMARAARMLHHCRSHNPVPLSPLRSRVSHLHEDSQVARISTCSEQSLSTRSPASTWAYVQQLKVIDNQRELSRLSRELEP

Consider `C/C=C/C(=O)N1c2ccc(C)cc2C(C)=CC1(C)C`, for which the Potency result in assay [1], in assay [2], in assay [3], in assay [4], in assay [5] and in assay [6] was “inactive” throughout.

Consider `Cc1sc2ncnc(N3CCCC(C)C3)c2c1C` (stereo not given), for which the Potency result in assay [1], in assay [2], in assay [3], in assay [4], in assay [5] and in assay [6] was “inactive” each time.

For the compound `CCn1c2ccccc2c2nnc(SCC(=O)N(C)C3CCS(=O)(=O)C3)nc21` (stereo not given), the Potency result in assay [1], in assay [2] and in assay [4] was “inactive” in each case. The activation in assay [3] is 3.11% [at 17.1 µM, percent relative to cAMP agonist control]; in assay [6] it was 4.22% [at 30.8 µM]. The activity change, negative = inhibition in assay [5] was 5.48% [at 30.8 µM].

Regarding `Cc1cc2ccccn2c1C(=O)c1ccc(C#N)cc1`, the Potency result in assay [1], in assay [2], in assay [3], in assay [4], in assay [5] and in assay [6] was “inactive” each time.

Turning to `C=CCN(CC=C)Cc1cc(=O)oc2cc(OC)ccc12`, the Potency entry in assay [1], in assay [2] and in assay [4] was “inactive” in each case. Besides, the activation was 5.94% [at 17.1 µM, percent relative to cAMP agonist control] in assay [3] and -2.24% [at 30.8 µM] in assay [6]. Further, the activity change, negative = inhibition in assay [5] is -16% [at 30.8 µM].

Consider `O=C(O)C(c1ccccc1)N1C(=O)/C(=C\c2ccc(-c3ccccc3Cl)o2)SC1=S` (stereo not given), for which the Potency entry in assay [1], in assay [2], in assay [3], in assay [4], in assay [5] and in assay [6] was “inactive” each time.

As to `CC1(C(=O)NS(=O)(=O)c2ccc(C#N)cc2)CCN1C(=O)C1(c2ccccc2)CCCC1` (stereo not given), the Potency in assay [1] is 37.9 µM (active); in assay [4], 33.8 µM (active). Moreover, the Potency result in assay [2], in assay [3], in assay [5] and in assay [6] was “inactive” in each case.

Turning to `C=CCOc1ccc(C(c2c(C(=O)O)[nH]c3ccccc23)c2c(C(=O)O)[nH]c3ccccc23)cc1`, the Potency in assay [1] was 33.8 µM (active). Further, the Potency entry in assay [2], in assay [3], in assay [4], in assay [5] and in assay [6] was “inactive” each time.

For `COn1c(-c2ccc(Cl)cc2Cl)nc2ncccc21`, the Potency entry in assay [1], in assay [2], in assay [3], in assay [5] and in assay [6] was “inactive” throughout. For the same compound, the Potency in assay [4] is 84.9 µM (active).

With `CCN(CC)c1ccc(C(=O)OCC(=O)NCC2CCCO2)cc1` (stereo not given), the Potency entry in assay [1], in assay [2] and in assay [4] was “inactive” in each case. For the same compound, the activation in assay [3] is 4.19% [at 17.1 µM, percent relative to cAMP agonist control]; in assay [6], 25.8% [at 30.8 µM]. Besides, the activity change, negative = inhibition in assay [5] is -1.2% [at 30.8 µM].

Consider `CC(OC(=O)CNC(=O)COc1ccccc1)C(=O)N(C)Cc1ccccc1` (stereo not given), for which the Potency entry in assay [1], in assay [2] and in assay [4] was “inactive” throughout. Besides, the activation in assay [3] was 1.04% [at 17.1 µM, percent relative to cAMP agonist control]; in assay [6], -1.24% [at 30.8 µM]. Besides, the activity change, negative = inhibition in assay [5] was -17.7% [at 30.8 µM].

With `Cc1nnc(N/N=C\c2ccc(-c3ccccc3[N+](=O)[O-])o2)n1N`, the Potency result in assay [1], in assay [2] and in assay [4] was “inactive” each time. In addition, the activation in assay [3] was 4.31% [at 17.1 µM, percent relative to cAMP agonist control]; in assay [6] it was 36.2% [at 30.8 µM]. Moreover, in assay [5], the activity change, negative = inhibition is 7.63% [at 30.8 µM].

As for `Cc1ccc(S(=O)(=O)N2C(c3ccc(Cl)c(Cl)c3)CC=C(C(=O)O)C2c2ccc(Cl)cc2)cc1` (stereo not given), the Potency in assay [1] is 84.9 µM (active). For the same compound, the Potency result in assay [2], in assay [3], in assay [4], in assay [5] and in assay [6] was “inactive” throughout.

Regarding `C=CCCCN(Cc1ccccc1)S(=O)(=O)c1ccccc1Br`, the Potency entry in assay [1], in assay [2] and in assay [4] was “inactive” in each case. Further, the activation was 1.87% [at 17.1 µM, percent relative to cAMP agonist control] in assay [3] and 12.4% [at 30.8 µM] in assay [6]. For the same compound, the activity change, negative = inhibition in assay [5] was -1.46% [at 30.8 µM].

For `COc1ccc(C(C)=NNc2ccc([N+](=O)[O-])cc2S(=O)(=O)Nc2ccccc2C(=O)O)c(OC)c1`, the Potency in assay [1] is 37.9 µM (active); in assay [4] it was 75.7 µM (active). Moreover, the Potency entry in assay [2], in assay [3], in assay [5] and in assay [6] was “inactive” each time.

In the case of `Cc1ccc(OCCC(=O)OCC(=O)NNC(=O)c2ccccc2)cc1`, the Potency entry in assay [1], in assay [2] and in assay [4] was “inactive” throughout. The activation was 0.0575% [at 17.1 µM, percent relative to cAMP agonist control] in assay [3] and 0.419% [at 30.8 µM] in assay [6]. Further, the activity change, negative = inhibition in assay [5] was -6.38% [at 30.8 µM].

For `COc1ccc(S(=O)(=O)N2CCCC2)cc1C(C)C`, the Potency result in assay [1], in assay [2] and in assay [4] was “inactive” throughout. Also, the activation in assay [3] was -3.36% [at 17.1 µM, percent relative to cAMP agonist control]; in assay [6], 2.24% [at 30.8 µM]. The activity change, negative = inhibition in assay [5] is -3.04% [at 30.8 µM].

For `Nc1c(C(=O)c2ccccc2)sc2nsc(SCCN3CCCC3)c12`, the Potency result in assay [1] and in assay [5] was “inactive” throughout. The Potency was 100 µM (active) in assay [2], 100 µM (active) in assay [3], 84.9 µM (active) in assay [4] and 39.8 µM (active) in assay [6].

As for `COc1ccc(CN2C(=O)c3cccnc3C2Nc2cc(Cl)c(OC)cc2OC)cc1` (stereo not given), the Potency in assay [1] is 75.7 µM (active). Moreover, the Potency entry in assay [2], in assay [3], in assay [4], in assay [5] and in assay [6] was “inactive” each time.

Regarding `COc1ccccc1-n1c(-c2ccccc2)c[n+]2c1CCc1ccccc1-2`, the Potency result in assay [1], in assay [2], in assay [3], in assay [4], in assay [5] and in assay [6] was “inactive” throughout.
